Screening data as filed in PubChem BioAssay.
PTHR1 agonist = PTHR1 (human) receptor agonism. Potency, µM (doses to about 115 µM), without a hit: at the top dose activation, hits mostly activators. 410,000 compounds, 0.075% hits. HEK293 GP2 PTHR1 cells, GloSensor cAMP luminescence, 1 h. Q03431; also: potency is read from the fitted curve at half-maximal effect; nearly all actives have a fitted effect of over 55% in size
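HEK-293-derived GP2 cells expressing PTHR1 and a GloSensor cAMP reporter, 3,000/well, plated overnight, given luciferin plus IBMX (each 0.5 mM as added) for 1 h at 37 °C, then compound for 1 h at 37 °C. Luminescence was read after 15 min at room temperature.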
D3 antag = D3 dopamine receptor (human) antagonism; P35462; D3R cells, DiscoveRx beta-arrestin luminescence, antagonist mode; stronger effect = lower value; max response, negative = inhibition, %; 360,000 compounds, 2.5% hits; AID 652054; in the data active = max response below about -50%; inconclusive = no clear call, values can overlap the other calls; also: % is scaled to controls: 0 for no effect and ±100 for the full control effect
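Cells plated overnight at 1500 cells/well, then exposed to library compounds with dopamine controls for 90 minutes at 37 degrees C. DiscoveRx reagent added for 30–60 minutes at room temperature; luminescence read, quantitative HTS format.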
B2AR arrestin = beta2AR (human) beta-arrestin recruitment activity; P07550; beta-arrestin recruitment to beta2AR, cell-based reporter; Potency, µM (titrated, usually from 46.1 µM), without a hit: top-dose activation, hits mostly activators; 330,000 compounds, 0.02% hits;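 also: potency is read from the fitted curve at half-maximal effect; 0% = DMSO controls and full agonism = EC100 isoproterenol or metaproterenol; nearly all actives have a fitted effect of over 65% in size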
Target sequence (P07550 whole entry, looked up): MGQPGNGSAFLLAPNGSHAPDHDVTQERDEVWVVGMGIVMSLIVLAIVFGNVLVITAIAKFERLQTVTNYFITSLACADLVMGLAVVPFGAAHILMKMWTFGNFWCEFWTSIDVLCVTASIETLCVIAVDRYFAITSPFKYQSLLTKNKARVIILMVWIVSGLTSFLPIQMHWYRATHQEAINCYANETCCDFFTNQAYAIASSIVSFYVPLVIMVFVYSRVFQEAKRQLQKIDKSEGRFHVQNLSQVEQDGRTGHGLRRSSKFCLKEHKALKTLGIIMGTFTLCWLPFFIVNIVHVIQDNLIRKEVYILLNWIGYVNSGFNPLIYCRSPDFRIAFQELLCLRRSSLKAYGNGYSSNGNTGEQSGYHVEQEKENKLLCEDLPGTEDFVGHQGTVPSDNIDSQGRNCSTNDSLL
RGS4 inhibitor = human RGS4 inhibition | 390,000 compounds, 0.039% hits | Transcreener GDP fluorescence polarization, RGS4-accelerated GTP hydrolysis | P49798 | AID 504845 | Potency, µM (series often up to 114 µM), inactives show top-dose activity change, negative = inhibition, actives largely listed as inhibitors; also: potency is read from the fitted curve at half-maximal effect; % is scaled to controls: 0 for no effect and ±100 for the full control effect; nearly all actives have a fitted effect of over 75% in size
Target sequence (P49798 whole entry, looked up): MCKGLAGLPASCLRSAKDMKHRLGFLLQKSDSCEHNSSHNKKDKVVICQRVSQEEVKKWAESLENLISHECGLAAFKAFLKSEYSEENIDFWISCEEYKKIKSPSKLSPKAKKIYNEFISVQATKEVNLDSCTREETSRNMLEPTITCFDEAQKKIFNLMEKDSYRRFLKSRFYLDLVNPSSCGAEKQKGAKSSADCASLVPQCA
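MLSMR compounds (23 nl, pin-transferred) preincubated 10 min at room temperature with a 500nM (2x) first reagent, then RGS4 at 900nM (2x) plus Transcreener GDP mix added; fluorescence polarization (620/688 nm) read before and after 90 min at 30 °C.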
BRCA1 expr up = BRCA1 expression activation | Potency, µM (titrated, usually from 46.1 µM), for inactives: at the highest dose activation, usual class: activators | MCF7-BRCA1-FFLuc reporter, luminescence, 48 h; response scale: scaled: vehicle 0%, 10 µM genistein 100% | 380,000 compounds, 1.1% hits | AID 624202; also: potency is read from the fitted curve at half-maximal effect; nearly all actives have a fitted effect of over 80% in size
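Activators of BRCA1 expression were detected as increased firefly luciferase luminescence in engineered MCF7 cells after 48 h compound incubation. Signals were scaled to genistein 10 microM as full activation.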
D3 ag = activates the human D3 dopamine receptor. D3R DiscoveRx beta-arrestin cells, luminescence, 90 min. P35462. AID 652048. 410,000 compounds, 0.58% hits. max activation, %; in the data active = max activation above about 30%; also: 0% is about no effect
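Cells at 1500/well, incubated overnight, then treated with pinned compounds (dopamine as control) for 90 min at 37 degrees C. DiscoveRx reagent added for 30 - 60 minutes at room temperature; luminescence read.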
The depositor's hits bear a star; [ ] = dose if it differs, or a comment. This is a sample that favours compounds with a hit; in the whole collection about 3.7% have one here. Unless noted, calls follow the shape of the dose curve; as a rule, active = well fitted curve in the direction sought with a large enough effect; inconclusive = small, poorly fitted or top-dose-only effect, or another doubt; inactive = no such curve, though single readings can be large; an effect the other way counts as inactive or inconclusive.

For CCCCC[C@H](O)/C=C/[C@H]1CCC(=O)[C@@H]1CCCCCCC(=O)N1CCCCC1CO (stereo not given in full) the results were PTHR1 agonist -16.6%, D3 antag 82.9, B2AR arrestin 0.1%, RGS4 inhibitor -6.1%, BRCA1 expr up -63.3% and D3 ag 30.4*.
For COc1ccccc1Cc1c(-c2ccc(OC)c(OC)c2)nc2ccc(C)cn12 the results were PTHR1 agonist inactive, D3 antag 48.3, BRCA1 expr up -7.6% and D3 ag 7.1.
CCCCNc1c(-c2ccc(OC)c(SC3CCCCC3)c2)nc2cnccn12 was read as PTHR1 agonist -44.1%, D3 antag 259.0, B2AR arrestin 0.1%, RGS4 inhibitor -10.2%, BRCA1 expr up -40.2% and D3 ag 44.8*.
`CC(CN1CCCCC1)OC(=O)C(C)(c1ccccc1)c1ccccc1` (stereo not given) gave PTHR1 agonist -2.4%, D3 antag -53.3*, B2AR arrestin 0.1%, RGS4 inhibitor -0.9%, BRCA1 expr up -9.3% and D3 ag -5.1.
CC(=O)Nc1ccc(OCC(O)CN2CCN(c3ccc(C)c(Cl)c3)CC2)cc1 (stereo not given) was read as PTHR1 agonist inactive, D3 antag -144.3*, B2AR arrestin -0.5%, RGS4 inhibitor 34.1%, BRCA1 expr up -8.4% and D3 ag -31.6.
`CC(NC(=O)CCCc1c[nH]c2ccccc12)c1ccc(F)cc1` (stereo not given) gave PTHR1 agonist inactive, D3 antag -20.2, B2AR arrestin 0.1%, RGS4 inhibitor 4.2%, BRCA1 expr up -21.7% and D3 ag -9.6.
O=C1NC(=S)SC1=Cc1cc(Br)ccc1O was read as PTHR1 agonist inactive, D3 antag -13.4, RGS4 inhibitor inconclusive, BRCA1 expr up -39.8% and D3 ag -21.2.
Screening CN(C)CCCN1c2ccccc2Sc2ccc(C(F)(F)F)cc21 returned PTHR1 agonist -15.5%, D3 antag -96.8*, B2AR arrestin 0.5%, RGS4 inhibitor 6.0%[56.9 µM], BRCA1 expr up 9.4% and D3 ag -85.9.
`CCOC(=O)C1CCN(Cc2ccc(OCc3ccccc3)c(OC)c2)CC1` gave PTHR1 agonist inactive, D3 antag 2.2, B2AR arrestin -0.4%, RGS4 inhibitor -16.2%, BRCA1 expr up 24.3% and D3 ag -8.4.
Screening COc1cc(C(C)=O)ccc1OCC(O)CN1CCN(c2c(C)cccc2C)CC1 (stereo not given) returned PTHR1 agonist -16.9%, D3 antag -23.4, B2AR arrestin -1.0%, RGS4 inhibitor -22.9%[56.9 µM], BRCA1 expr up -27.3% and D3 ag -16.2.
For O=C(c1ccc(Cl)cc1)C1CCN(Cc2ccccc2)CC1 the results were PTHR1 agonist inactive, D3 antag -113.9*, B2AR arrestin -1.2%, RGS4 inhibitor -5.0%, BRCA1 expr up -44.7% and D3 ag -19.4.
For COC(=O)C1=C(C(C)=O)C(c2ccc(C)cc2)n2nnnc2N1 (stereo not given) the results were PTHR1 agonist inactive, D3 antag inconclusive, B2AR arrestin -0.2%, RGS4 inhibitor inconclusive, BRCA1 expr up 8.1% and D3 ag -1.6.
For O=C(NC1CC2CCCC(C1)N2Cc1ccccc1)c1cccc(Cl)c1 (stereo not given) the results were PTHR1 agonist inactive, D3 antag -75.9*, B2AR arrestin 0.4%, RGS4 inhibitor -11.7%, BRCA1 expr up 3.3% and D3 ag -11.3.
`CCOC(=O)c1sc2nc(C)nc(NCc3ccccc3OC)c2c1C` gave PTHR1 agonist -29.8%, D3 antag 69.4, B2AR arrestin 3.3%, RGS4 inhibitor 1.7%, BRCA1 expr up -9.1% and D3 ag 33.2*.
For Fc1ccc(-[n+]2nc(Nc3ccccc3)sc2-c2c3ccccc3cc3ccccc23)cc1 the results were PTHR1 agonist -11.2%, D3 antag -63.0*, B2AR arrestin 0.2%, RGS4 inhibitor -7.9%, BRCA1 expr up -78.1% and D3 ag -19.4.
COc1ccc(OCCCNCCc2ccccc2)cc1 was read as PTHR1 agonist -52.2%, D3 antag -52.4*, B2AR arrestin 2.9%, RGS4 inhibitor 17.5%, BRCA1 expr up 21.3% and D3 ag -26.6.
`COc1cc2cnc(C3=CCCCC3)cc2cc1OC` gave PTHR1 agonist inactive, D3 antag -16.6, B2AR arrestin -0.6%, RGS4 inhibitor -4.0%, BRCA1 expr up 0.1% and D3 ag -4.9.
Screening CC(CC(=O)c1ccc(F)cc1)N1CCN(c2ccccc2)CC1 (stereo not given) returned PTHR1 agonist -25.5%, D3 antag inconclusive, RGS4 inhibitor -10.9%, BRCA1 expr up -17.2% and D3 ag -14.6.
`Cc1ccc(-c2cc(C(=O)NCCc3ccccc3)c3c(-c4ccc(C)cc4)[nH]nc3n2)cc1` gave PTHR1 agonist inactive, RGS4 inhibitor -20.9% and D3 ag 6.2.
For COCc1nnc(NC(=O)c2ccc(S(=O)(=O)N(C)c3ccccc3)cc2)o1 the results were PTHR1 agonist 18.1%, D3 antag -55.9*, B2AR arrestin -0.5%, RGS4 inhibitor -3.2%, BRCA1 expr up -29.7% and D3 ag -12.9.
Screening O=C(/C=C/c1ccco1)Nc1sc2c(c1C(=O)O)CCC2 returned PTHR1 agonist -60.1%[57.5 µM], D3 antag -26.3, B2AR arrestin 0.2%, RGS4 inhibitor -11.9%, BRCA1 expr up 26.6% and D3 ag -14.5.
For CC1CCc2c(C(=O)NCCN3CCOCC3)csc2C1 (stereo not given) the results were PTHR1 agonist -7.7%[57.5 µM], D3 antag -11.1, B2AR arrestin 0.2%, RGS4 inhibitor 10.1%, BRCA1 expr up 46.7% and D3 ag -7.6.
CNC(=O)C[C@@H](N)C(=O)N[C@@H](C(=O)N[C@@H]1C(=O)N2[C@@H]1SC(C)(C)[C@@H]2C(=O)O)c1ccc(O)cc1 was read as D3 ag -12.3.
`Cc1ccc(C)c(CSc2nnc(-c3ccccn3)n2N)c1` gave PTHR1 agonist inactive, D3 antag -10.4, B2AR arrestin 0.4%, RGS4 inhibitor -0.2%, BRCA1 expr up 11.1% and D3 ag 1.1.
For Cc1cc(NC(=O)COC(=O)[C@H](Cc2c[nH]c3ccccc23)NC(=O)c2ccc(F)cc2)no1 the results were PTHR1 agonist -2.8%, D3 antag -50.5*, B2AR arrestin 0.5%, RGS4 inhibitor -11.4%, BRCA1 expr up 14.0% and D3 ag 0.4.
CC(C)OC(=O)c1cccc(C(=O)Oc2ccccc2)n1 was read as PTHR1 agonist inconclusive, D3 antag -58.9*, B2AR arrestin -0.7%, RGS4 inhibitor 17.5%, BRCA1 expr up 16.6% and D3 ag 2.4.
